# In PubChem BioAssay AID651626 (National Center for Advancing Translational Sciences (NCATS), 2012):
# Values without a mark were called inactive.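 Rule for the calls: active = inhibition of at least 60% at 114 µM in the USP2 gel assay; inconclusive = inhibition from 30% up to under 60% at 114 µM; inactive = inhibition under 30% at 114 µM.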
# Molecular target: Ubiquitin carboxyl-terminal hydrolase 2 (Homo sapiens) (UniProt O75604)
# Test: Inhibitors of USP1/UAF1: SAR in USP2 diubiquitin SDS-PAGE gel assay
# Details: USP2 K63 diubiquitin cleavage, SDS-PAGE gel densitometry; series mostly up to 114 µM; inhibition: at the top concentration
# Description: Deubiquitinating enzymes (DUBs) are a class of enzymes that can cleave isopeptide bond formed between the C-terminal carboxylate of ubiquitin and a lysine side-chain amino group on the target protein. Among them, ubiquitin specific proteases (USPs) constitute the largest DUB family. Human USPs are emerging as promising targets for pharmacological intervention because of their connection to a number of human diseases, including prostate, colon and breast cancer (1, 2), pediatric acute lymphoblastic leukemia (3), and familial cylindromatosis (4). The advantage of inhibiting USPs lies in the potential specificity of therapeutic intervention that can lead to better efficacy and reduce nonspecific side effects. In a collaboration between the University of Delaware and the NIH Chemical Genomics Center, a high-throughput screen assay was developed to screen for USP1/UAF1 inhibitors (5). […]
# The inhibition assay contains 20 nM USP2, 2 microM K63 linked diubiquitin, and inhibitors at varied concentrations (0.08 microM - 114 microM). […] The intensity of the individual diubiquitin and monoubiquitin band was quantified using Quantity One 4.3.1 (Biorad, Hercules, CA). The percentage of the conversion was determined and used to calculate the reaction rate. […]
# Chain of Ubiquitin carboxyl-terminal hydrolase 2 (Homo sapiens) (O75604 whole entry, looked up): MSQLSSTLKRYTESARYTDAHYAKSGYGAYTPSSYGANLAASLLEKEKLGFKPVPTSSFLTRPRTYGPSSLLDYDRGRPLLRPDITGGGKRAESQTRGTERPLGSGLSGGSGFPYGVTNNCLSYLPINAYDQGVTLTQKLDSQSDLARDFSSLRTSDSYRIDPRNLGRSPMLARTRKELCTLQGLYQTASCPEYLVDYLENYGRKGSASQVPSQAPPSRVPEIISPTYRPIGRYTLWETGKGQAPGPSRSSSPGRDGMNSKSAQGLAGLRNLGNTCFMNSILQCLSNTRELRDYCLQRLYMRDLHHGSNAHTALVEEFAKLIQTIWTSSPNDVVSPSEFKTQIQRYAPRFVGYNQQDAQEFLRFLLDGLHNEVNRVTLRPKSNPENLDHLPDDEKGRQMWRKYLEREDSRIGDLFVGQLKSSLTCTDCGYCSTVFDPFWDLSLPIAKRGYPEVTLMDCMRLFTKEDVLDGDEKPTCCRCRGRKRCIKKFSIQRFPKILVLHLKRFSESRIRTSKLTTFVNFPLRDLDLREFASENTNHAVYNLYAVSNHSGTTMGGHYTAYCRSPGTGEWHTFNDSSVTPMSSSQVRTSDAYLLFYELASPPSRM
row,Structure (SMILES),inhibition
1,Cc1cnc(-c2ccccc2C(C)C)nc1NCc1ccc(-n2ccnn2)cc1,8%
